Bioassay records: PubChem BioAssay, several laboratories
A selection: hits, their analogues and other compounds. The true share with any hit is near 3%.
HIF-2a block – HIF-2a reporter inhibitors, primary screen, luminescence, 786-0 RCC cells; inhibition, % at 18.8 µM; AID 624352, 2012; 786-0 RCC cells HIF-2a reporter, luciferase luminescence, overnight; 360,000 tested, 0.72% active;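 active = inhibition of the luminescence signal of 40% or more relative to plate controls, in a single-dose primary screen at 18.75 µM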
Peg3 promoter – Peg3 promoter-driven luciferase inhibitors, primary screen, cell-based, HeLa, luciferase luminescence; HeLa PEG-Prom luciferase reporter, overnight; inhibition, % at 20 µM; 360,000 tested, 1.7% active; AID 588405, 2011;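 active = inhibition of at least 50% at 20 µM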
KKLEB cytotox – cytotoxicity in KKLEB CF airway cells, primary screen, cytotoxicity control for CF NF-kB inhibitor project, cell-based, uHTS, fluorescence assay plates | KKLEB CF airway cells viability, ATPlite luminescence, overnight; stronger effect = lower value; cells stimulated with P. aeruginosa culture filtrate | activity change (cytotoxicity), % at 5 µM | 360,000 tested, 0.36% active | AID 602141, 2011;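 active = corrected activity change at or below -50% at 5 µM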
ABHD5 PLIN5 PPI – ABHD5-PLIN5 interaction inhibitors, primary screen, cell lysate, split luciferase complementation, luminescence; inhibition, % at 4 µM; Perilipin-5 (Homo sapiens) + 1-acylglycerol-3-phosphate O-acyltransferase ABHD5 (Homo …; 360,000 tested, 0.78% active; Split G. princeps luciferase complementation, 4 h;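 active = inhibition above the mean inhibition across every tested compound plus 3 SD, cut at about 22% in these data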
MITF TRPM1 inh – inhibitors of MITF-dependent TRPM1 promoter reporter, primary screen, cell-based, SK-MEL-5, single point, luciferase | SK-MEL-5 TRPM1 promoter luciferase, 24 h | AID 488899, 2010 | inhibition, % at 12.5 µM | 330,000 tested, 0.83% active;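 active = mean inhibition across replicates of 60% or more, whatever share of single replicates reaches that level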
CF NFkB block – inhibitors of PAF-induced NF-kB signaling, primary screen, cell-based, GFP fluorescence, uHTS. KKLEB NF-kB-GFP reporter, GFP fluorescence overnight. inhibition, % at 5 µM. 360,000 tested, 0.86% active;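 active = at least 50% inhibition at 5 µM, scaled per plate between neutral and stimulator controls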;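 note: PAF is a Pseudomonas aeruginosa culture filtrate used as stimulus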
Each line names hits and unclear results; the compound was inactive in the other large screens; ! = not active in a repeat.

CC(=O)Nc1ccc(C=CC=Cc2cccc([N+](=O)[O-])c2)cc1	ABHD5 PLIN5 PPI 22.1
Clc1cccc(CSc2nnc(-c3ccccn3)n2Cc2ccco2)c1	ABHD5 PLIN5 PPI 23
CCn1nc(C)c(/C=N/NC(=O)c2ccc3c(c2)c(C)c(C)n3Cc2ccccc2)c1C	none
COc1ccc2cc(C(N)=O)c(=Nc3ccccc3)oc2c1	none
COc1ccc(/C=N/NC(=O)c2ccc(Cl)cc2)cc1Cn1cc(Cl)cn1	KKLEB cytotox -50.8
CC1(C)CC(=O)C(C=Nc2ccc(C(=O)c3ccccc3)cc2N=CC2=C(O)CC(C)(C)CC2=O)=C(O)C1	KKLEB cytotox -59, CF NFkB block 52
CC(=O)NNC(=O)CCn1c2c(c3ccccc31)CCCC2	none
CCn1c2ccccc2c2nnc(SCCCn3c(=O)[nH]c4ccccc43)nc21	Peg3 promoter 50.1
CS(=O)(=O)Nc1cccc(-c2cnc3ccccc3n2)c1	none
O=C(c1ccco1)N(CCC(c1ccccc1)c1ccco1)Cc1ccco1 (stereo unspecified)	ABHD5 PLIN5 PPI 28.4
COC(=O)C=CC(=NNc1ccccc1)c1ccccc1	none
O=C(O)c1ccc(N/N=C/c2cccc(F)c2)cc1	none
O=C1NC[C@@H](c2ccccc2)OC(=O)[C@H](Cc2ccc(F)cc2)C/C=C\C[C@H]1CC(=O)N(CCO)Cc1ccccc1	none
CN(Cc1ccccc1)C1CCN(Cc2ccccc2[N+](=O)[O-])CC1	none
COC(=O)c1c(N2C(=O)[C@H]3[C@@H](C2=O)[C@]2(C(=O)Nc4c(C)cccc42)N2CCC[C@@H]32)sc(C)c1C	Peg3 promoter 56
CC(=O)N(CCC(c1ccccc1)c1ccco1)Cc1cccs1 (stereo unspecified)	none
COc1ccccc1-n1c(-c2ccccc2)c[n+]2c1CCc1ccccc1-2	MITF TRPM1 inh 67!
O=C(CSc1nnc(CNC(=O)c2ccccc2F)o1)NC1CCCC1	none
COc1ccc(-c2csc(NC(=O)c3ccccc3NS(=O)(=O)c3ccc(C)cc3)n2)cc1	Peg3 promoter 55, KKLEB cytotox -52, CF NFkB block 57
CCCCN(C)CCNC(=S)Nc1ccc2nc(N3CCN(CC)CC3)cc(C)c2c1	Peg3 promoter 63
NC(Cc1ccccc1)c1csc(Nc2ccc(C(F)(F)F)cn2)n1 (stereo unspecified)	Peg3 promoter 100 (no result: MITF TRPM1 inh)
Cc1oc(-c2ccc(Cl)cc2)nc1CN1CCC(C(=O)N2CCN(Cc3ccccc3)CC2)CC1	none
CCOC(=O)c1ccc[n+](CC(=O)Nc2cc(C(F)(F)F)ccc2Cl)c1	none
O=C(/C=C1\NC2(CCCC2)Cc2ccccc21)C(=O)N/N=C/c1ccccc1O	CF NFkB block 51.3
CCc1ccc(S(=O)(=O)/N=C2/C=C(Sc3ncn[nH]3)C(=O)c3ccccc32)cc1	HIF-2a block 89.0, Peg3 promoter 102.0, ABHD5 PLIN5 PPI 32.3, MITF TRPM1 inh 70.0, CF NFkB block 80.6
CCCCCCCCCCCC1N=C(N)NC(CCCO)=C1C(=O)OC (stereo unspecified)	Peg3 promoter 96
CCOc1ccc(-c2cc(C(=O)N3CCN(c4ccccn4)CC3)c3ccccc3n2)cc1	KKLEB cytotox -68
CCCCNc1c(-c2ccc(OC)c(Sc3ccc(OC)cc3)c2)nc2ccccn12	Peg3 promoter 93.3
O=C(CCOc1ccccc1)Nc1ccc([N+](=O)[O-])cc1	none
O=C(Nc1ccncc1)c1cc(C2CCCCN2C(=O)CCCc2ccccc2)on1 (stereo unspecified)	none (no result: MITF TRPM1 inh)
OC1(c2cccc(C(F)(F)F)c2)CCN(c2ncnc3c2[nH]c2ccc(F)cc23)CC1	Peg3 promoter 105
Cc1ccc(-c2cc(C(F)F)n3ncc(C(=O)Nc4c(C)nn(Cc5c(Cl)cccc5Cl)c4C)c3n2)cc1	KKLEB cytotox -65, CF NFkB block 77
CNCCCOc1ccc(Cl)cc1C(C)(C)C	Peg3 promoter 68
